Source: PMC11006913
Numbering of substitutions follows the chain as printed.

Columns and labels:
Assay in all cases: PBM; 200 nM protein, PBS
Details in all cases: dsDNA, one strand shown
HESX1 [1] = target: HESX1 (Homo sapiens, UniProt Q9UBX0 95-180, R165K)
HOXA7 [2] = target: HOXA7 (Homo sapiens, UniProt P31268 116-202)
HOXB6 [3] = target: HOXB6 (Homo sapiens, UniProt P17509 132-218, K202E)
HESX1 [4] = target: HESX1 (Homo sapiens, UniProt Q9UBX0 95-180)
MSX2 [5] = target: MSX2 (Homo sapiens, UniProt P35548 130-214, R199I)
MSX2 [6] = target: MSX2 (Homo sapiens, UniProt P35548 130-214)
HESX1 [7] = target: HESX1 (Homo sapiens, UniProt Q9UBX0 95-180, R109Q)
HESX1 [8] = target: HESX1 (Homo sapiens, UniProt Q9UBX0 95-180, P111T)
MSX2 [9] = target: MSX2 (Homo sapiens, UniProt P35548 130-214, F161Y)
HESX1 [10] = target: HESX1 (Homo sapiens, UniProt Q9UBX0 95-180, F115L)
HOXA7 [11] = target: HOXA7 (Homo sapiens, UniProt P31268 116-202, W177C)
HOXB6 [12] = target: HOXB6 (Homo sapiens, UniProt P17509 132-218)
HOXA4 [13] = target: HOXA4 (Homo sapiens, UniProt Q00056 201-287, W262R)
HOXA4 [14] = target: HOXA4 (Homo sapiens, UniProt Q00056 201-287, R217L)
ALX3 [15] = target: ALX3 (Homo sapiens, UniProt O95076 139-225, N203Q)
HOXA4 [16] = target: HOXA4 (Homo sapiens, UniProt Q00056 201-287)
ALX3 [17] = target: ALX3 (Homo sapiens, UniProt O95076 139-225)
PROP1 [18] = target: PROP1 (Homo sapiens, UniProt O75360 56-141)
PROP1 [19] = target: PROP1 (Homo sapiens, UniProt O75360 56-141, R99H)
ALX3 [20] = target: ALX3 (Homo sapiens, UniProt O95076 139-225, L168Q)
ALX3 [21] = target: ALX3 (Homo sapiens, UniProt O95076 139-225, L168V)
PROP1 [22] = target: PROP1 (Homo sapiens, UniProt O75360 56-141, F88S)
HOXA4 [23] = target: HOXA4 (Homo sapiens, UniProt Q00056 201-287, W262F)
ALX3 [24] = target: ALX3 (Homo sapiens, UniProt O95076 139-225, N203S)
VENTX [25] = target: T1, VENTX (Homo sapiens, UniProt O95231 78-163, R121Q)
T1 sequence: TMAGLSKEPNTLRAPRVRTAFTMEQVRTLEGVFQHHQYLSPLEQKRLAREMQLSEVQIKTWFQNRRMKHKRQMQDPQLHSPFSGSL

VENTX [26] = target: T2, VENTX (Homo sapiens, UniProt O95231 78-163)
T2 sequence: T1 sequence with Q44R

VENTX [27] = target: T3, VENTX (Homo sapiens, UniProt O95231 78-163, Y115F)
T3 sequence: T1 sequence with Y38F, Q44R

NKX2-6 [28] = target: T4, NKX2-6 (Homo sapiens, UniProt A6NCS4 118-204)
T4 sequence: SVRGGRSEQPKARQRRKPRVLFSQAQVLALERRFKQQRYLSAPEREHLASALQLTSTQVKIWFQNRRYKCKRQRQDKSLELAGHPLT

NKX2-6 [29] = target: T5, NKX2-6 (Homo sapiens, UniProt A6NCS4 118-204, F151L)
T5 sequence: T4 sequence with F34L

HESX1 (Homo sapiens, UniProt Q9UBX0 95-180), sequence (Q9UBX0 95-180): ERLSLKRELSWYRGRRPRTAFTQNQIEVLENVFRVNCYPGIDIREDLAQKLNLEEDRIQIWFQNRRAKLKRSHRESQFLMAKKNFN
HESX1 (Homo sapiens, UniProt Q9UBX0 95-180, P111T), sequence (Q9UBX0 95-180 P111T): as the sequence (Q9UBX0 95-180) above, with P17T counted along it
HESX1 (Homo sapiens, UniProt Q9UBX0 95-180, F115L), sequence (Q9UBX0 95-180 F115L): as the sequence (Q9UBX0 95-180) above, with F21L counted along it
HESX1 (Homo sapiens, UniProt Q9UBX0 95-180, R165K), sequence (Q9UBX0 95-180 R165K): as the sequence (Q9UBX0 95-180) above, with R71K counted along it
HESX1 (Homo sapiens, UniProt Q9UBX0 95-180, R109Q), sequence (Q9UBX0 95-180 R109Q): as the sequence (Q9UBX0 95-180) above, with R15Q counted along it
HOXB6 (Homo sapiens, UniProt P17509 132-218, K202E), sequence (P17509 132-218 K202E): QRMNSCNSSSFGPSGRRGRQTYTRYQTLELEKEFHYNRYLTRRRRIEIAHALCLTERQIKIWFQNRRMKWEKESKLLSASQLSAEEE
HOXA4 (Homo sapiens, UniProt Q00056 201-287, W262R), sequence (Q00056 201-287 W262R): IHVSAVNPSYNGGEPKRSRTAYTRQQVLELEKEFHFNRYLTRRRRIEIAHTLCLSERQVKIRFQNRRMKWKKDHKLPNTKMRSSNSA
HOXA7 (Homo sapiens, UniProt P31268 116-202), sequence (P31268 116-202): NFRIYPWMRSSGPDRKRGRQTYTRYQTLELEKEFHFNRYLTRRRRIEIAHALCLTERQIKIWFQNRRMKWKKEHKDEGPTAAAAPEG
PROP1 (Homo sapiens, UniProt O75360 56-141), sequence (O75360 56-141): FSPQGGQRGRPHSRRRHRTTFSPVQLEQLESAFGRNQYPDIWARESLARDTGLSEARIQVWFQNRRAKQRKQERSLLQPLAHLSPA
ALX3 (Homo sapiens, UniProt O95076 139-225, N203Q), sequence (O95076 139-225 N203Q): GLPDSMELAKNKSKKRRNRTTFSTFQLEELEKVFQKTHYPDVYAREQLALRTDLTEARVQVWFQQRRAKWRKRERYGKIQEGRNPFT
ALX3 (Homo sapiens, UniProt O95076 139-225, L168V), sequence (O95076 139-225 L168V): as the sequence (O95076 139-225 N203Q) above, with L30V, Q65N counted along it
ALX3 (Homo sapiens, UniProt O95076 139-225, L168Q), sequence (O95076 139-225 L168Q): as the sequence (O95076 139-225 N203Q) above, with L30Q, Q65N counted along it
HOXA7 (Homo sapiens, UniProt P31268 116-202, W177C), sequence (P31268 116-202 W177C): as the sequence (P31268 116-202) above, with W62C counted along it
MSX2 (Homo sapiens, UniProt P35548 130-214), sequence (P35548 130-214): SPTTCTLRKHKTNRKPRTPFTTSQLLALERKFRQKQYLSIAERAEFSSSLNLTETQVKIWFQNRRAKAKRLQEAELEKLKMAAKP
HOXA4 (Homo sapiens, UniProt Q00056 201-287), sequence (Q00056 201-287): as the sequence (Q00056 201-287 W262R) above, with R62W counted along it
PROP1 (Homo sapiens, UniProt O75360 56-141, R99H), sequence (O75360 56-141 R99H): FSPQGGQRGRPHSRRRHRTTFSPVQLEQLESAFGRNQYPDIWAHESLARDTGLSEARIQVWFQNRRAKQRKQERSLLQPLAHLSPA
HOXA4 (Homo sapiens, UniProt Q00056 201-287, W262F), sequence (Q00056 201-287 W262F): as the sequence (Q00056 201-287 W262R) above, with R62F counted along it
ALX3 (Homo sapiens, UniProt O95076 139-225, N203S), sequence (O95076 139-225 N203S): as the sequence (O95076 139-225 N203Q) above, with Q65S counted along it
ALX3 (Homo sapiens, UniProt O95076 139-225), sequence (O95076 139-225): as the sequence (O95076 139-225 N203Q) above, with Q65N counted along it
HOXA4 (Homo sapiens, UniProt Q00056 201-287, R217L), sequence (Q00056 201-287 R217L): as the sequence (Q00056 201-287 W262R) above, with R17L, R62W counted along it
MSX2 (Homo sapiens, UniProt P35548 130-214, F161Y), sequence (P35548 130-214 F161Y): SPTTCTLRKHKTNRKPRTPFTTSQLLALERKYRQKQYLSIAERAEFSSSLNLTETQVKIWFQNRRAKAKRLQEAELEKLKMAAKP
PROP1 (Homo sapiens, UniProt O75360 56-141, F88S), sequence (O75360 56-141 F88S): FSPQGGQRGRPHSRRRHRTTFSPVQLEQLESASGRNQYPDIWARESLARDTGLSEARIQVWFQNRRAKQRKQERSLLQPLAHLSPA
MSX2 (Homo sapiens, UniProt P35548 130-214, R199I), sequence (P35548 130-214 R199I): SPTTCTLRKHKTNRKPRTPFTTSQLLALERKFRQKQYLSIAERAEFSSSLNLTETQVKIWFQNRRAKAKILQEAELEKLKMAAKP
HOXB6 (Homo sapiens, UniProt P17509 132-218), sequence (P17509 132-218): as the sequence (P17509 132-218 K202E) above, with E71K counted along it

With GCAATTAC the binding signal (HESX1 [1]) was 11.4 upbm affinity estimate (log intensity, higher = more binding, comparable within an allelic series), the binding signal (HOXA7 [2]) was 11.2 upbm affinity estimate (log intensity, higher = more binding, comparable within an allelic series) and the binding signal (HOXB6 [3]) was 9.75 upbm affinity estimate (log intensity, higher = more binding, comparable within an allelic series). For the same sequence, the binding signal (HESX1 [4]) was 11.5 upbm affinity estimate (log intensity, higher = more binding, comparable within an allelic series), the binding signal (MSX2 [5]) was 12.5 upbm affinity estimate (log intensity, higher = more binding, comparable within an allelic series) and the binding signal (MSX2 [6]) was 13.7 upbm affinity estimate (log intensity, higher = more binding, comparable within an allelic series). For the same sequence, the binding signal (HESX1 [7]) was 8.2 upbm affinity estimate (log intensity, higher = more binding, comparable within an allelic series), the binding signal (HESX1 [8]) was 9.93 upbm affinity estimate (log intensity, higher = more binding, comparable within an allelic series) and the binding signal (MSX2 [9]) was 13.4 upbm affinity estimate (log intensity, higher = more binding, comparable within an allelic series). For the same sequence, the binding signal (HESX1 [10]) was 7.19 upbm affinity estimate (log intensity, higher = more binding, comparable within an allelic series), the binding signal (HOXA7 [11]) was 8.74 upbm affinity estimate (log intensity, higher = more binding, comparable within an allelic series) and the binding signal (HOXB6 [12]) was 11.7 upbm affinity estimate (log intensity, higher = more binding, comparable within an allelic series).
CCGAGACC was tested, and the binding signal (HESX1 [1]) was 6.38 upbm affinity estimate (log intensity, higher = more binding, comparable within an allelic series), the binding signal (HOXA4 [13]) was 9.83 upbm affinity estimate (log intensity, higher = more binding, comparable within an allelic series) and the binding signal (HESX1 [4]) was 6.35 upbm affinity estimate (log intensity, higher = more binding, comparable within an allelic series). For the same sequence, the binding signal (HOXA4 [14]) was 9.77 upbm affinity estimate (log intensity, higher = more binding, comparable within an allelic series), the binding signal (ALX3 [15]) was 7.75 upbm affinity estimate (log intensity, higher = more binding, comparable within an allelic series) and the binding signal (HOXA4 [16]) was 9.83 upbm affinity estimate (log intensity, higher = more binding, comparable within an allelic series). For the same sequence, the binding signal (ALX3 [17]) was 7.48 upbm affinity estimate (log intensity, higher = more binding, comparable within an allelic series), the binding signal (PROP1 [18]) was 6.57 upbm affinity estimate (log intensity, higher = more binding, comparable within an allelic series) and the binding signal (HESX1 [7]) was 6.45 upbm affinity estimate (log intensity, higher = more binding, comparable within an allelic series). The binding signal (PROP1 [19]) was 6.84 upbm affinity estimate (log intensity, higher = more binding, comparable within an allelic series), the binding signal (ALX3 [20]) was 7.73 upbm affinity estimate (log intensity, higher = more binding, comparable within an allelic series) and the binding signal (HESX1 [8]) was 6.33 upbm affinity estimate (log intensity, higher = more binding, comparable within an allelic series). The binding signal (ALX3 [21]) was 7.74 upbm affinity estimate (log intensity, higher = more binding, comparable within an allelic series), the binding signal (PROP1 [22]) was 6.43 upbm affinity estimate (log intensity, higher = more binding, comparable within an allelic series) and the binding signal (HESX1 [10]) was 6.5 upbm affinity estimate (log intensity, higher = more binding, comparable within an allelic series). For the same sequence, the binding signal (HOXA4 [23]) was 9.94 upbm affinity estimate (log intensity, higher = more binding, comparable within an allelic series) and the binding signal (ALX3 [24]) was 7.73 upbm affinity estimate (log intensity, higher = more binding, comparable within an allelic series).
GTCCTGCA was tested, and the binding signal (HESX1 [1]) was 6.29 upbm affinity estimate (log intensity, higher = more binding, comparable within an allelic series), the binding signal (VENTX [25]) was 8.28 upbm affinity estimate (log intensity, higher = more binding, comparable within an allelic series) and the binding signal (VENTX [26]) was 8.28 upbm affinity estimate (log intensity, higher = more binding, comparable within an allelic series). The binding signal (VENTX [27]) was 8.13 upbm affinity estimate (log intensity, higher = more binding, comparable within an allelic series), the binding signal (HESX1 [4]) was 6.29 upbm affinity estimate (log intensity, higher = more binding, comparable within an allelic series) and the binding signal (NKX2-6 [28]) was 9.59 upbm affinity estimate (log intensity, higher = more binding, comparable within an allelic series). The binding signal (HESX1 [7]) was 6.46 upbm affinity estimate (log intensity, higher = more binding, comparable within an allelic series), the binding signal (HESX1 [8]) was 6.46 upbm affinity estimate (log intensity, higher = more binding, comparable within an allelic series) and the binding signal (NKX2-6 [29]) was 9.4 upbm affinity estimate (log intensity, higher = more binding, comparable within an allelic series). For the same sequence, the binding signal (HESX1 [10]) was 6.53 upbm affinity estimate (log intensity, higher = more binding, comparable within an allelic series).
